In PubChem BioAssay (NCATS):
Results filed as inconclusive are left out. Activity calls are given as the source filed them. Calls follow the shape of the dose curve; as a rule, active = well fitted curve in the direction sought with a large enough effect; inconclusive = small, poorly fitted or top-dose-only effect, or another doubt; inactive = no such curve, though single readings can be large; an effect the other way counts as inactive or inconclusive.

Legend:
[1] = Cellular Toxicity (caspase-3) Renal Proximal Tubule (AID 667); settings: renal proximal tubule cells; at 91.7 µM (top of the series), primary cells freshly taken from rat, solvent-only wells 0%, staurosporine 100% unless noted;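 also: cells exposed to compound for 16 hours at 37 °C before detection; 0% = DMSO basal and 100% = 10 µM staurosporine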
Method in brief: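 Luminescent caspase 3/7 signal from peptide-aminoluciferin cleavage measures apoptosis in freshly isolated rat kidney proximal tubule cells after 16 h compound exposure. Concentration-response data are normalized to DMSO and 10 uM staurosporine, and AC50 values come from Hill equation fits.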

[2] = target: Cytochrome P450 3A4 (Homo sapiens) (UniProt P08684); experiment: qHTS Assay for Activators of Cytochrome P450 3A4 (AID 885); also: nearly all actives have a fitted effect of over 65% in size
Chain of Cytochrome P450 3A4 (Homo sapiens) (P08684 whole entry, looked up): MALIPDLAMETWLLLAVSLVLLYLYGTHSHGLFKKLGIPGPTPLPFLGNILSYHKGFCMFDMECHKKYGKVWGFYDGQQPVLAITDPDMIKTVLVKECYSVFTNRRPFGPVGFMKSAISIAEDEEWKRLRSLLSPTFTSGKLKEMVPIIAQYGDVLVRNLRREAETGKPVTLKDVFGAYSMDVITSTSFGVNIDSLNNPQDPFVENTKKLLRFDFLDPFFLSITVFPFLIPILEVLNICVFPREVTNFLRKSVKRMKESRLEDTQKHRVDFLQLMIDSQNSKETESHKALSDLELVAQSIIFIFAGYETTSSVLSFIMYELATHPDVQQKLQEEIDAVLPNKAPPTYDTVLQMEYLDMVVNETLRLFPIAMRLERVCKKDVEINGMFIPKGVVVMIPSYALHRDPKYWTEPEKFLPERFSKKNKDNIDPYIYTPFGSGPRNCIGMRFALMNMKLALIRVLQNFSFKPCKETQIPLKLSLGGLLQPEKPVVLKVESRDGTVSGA
Method in brief: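 Activators are scored by enhanced luminescence from CYP3A4 conversion of luciferin-PPXE (25uM, equal to KM) to luciferin, after 60 min at RT with an NADPH-regenerating system.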

[3] = Cell Viability - LYMP2-001 (AID 921);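 also: 0% = DMSO only and full inhibition = tetraoctylammonium bromide control wells; nearly all actives have a fitted effect of over 70% in size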
Method in brief: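 CellTiter-Glo luminescence (intracellular ATP) after 24 hr compound exposure at 37 C, 2500 lymphoblastoid cells/well in complete medium. AC50 fitted with standard Hill equation; tetraoctylammonium bromide positive control.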

[4] = MultiTox-Fluor Cytotoxicity Assay - LYMP1-001 - Live Cells (AID 947);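 also: 0% = DMSO only and full inhibition = tetraoctylammonium bromide control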
[5] = Cell Viability - LYMP1-002 - Assay at 16 hr (AID 948);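 also: 0% = DMSO alone and full effect = 92 µM tetraoctylammonium bromide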
Method in brief: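 LYMP1-002 human lymphoblastoid cells, 2500/well; 5 hr 37 C; cpd 16 hr 37 C; CellTiter-Glo 30 min RT; luminescence (ATP). Concentration-response, Hill-fit AC50. Pos ctrl tetraoctylammonium bromide.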

[6] = MultiTox-Fluor Cytotoxicity Assay - LYMP1-002 - Live Cells (AID 955);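 also: cells exposed to compound for 16 hours; % is scaled to controls: 0 for no effect and ±100 for the full control effect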
Method in brief: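 Cells were seeded at 2500 per well and incubated 5 hr. Compounds were then added for 16 hr at 37 C, followed by MultiTox-Fluor reagent for 60 min at room temperature and fluorescence reading of viable-cell protease signal.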

[7] = MultiTox-Fluor Cytotoxicity Assay - LYMP1-002 - Dead Cells (AID 960);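 also: cells exposed to compound for 16 h at 37 °C; nearly all actives have a fitted effect of over 60% in size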
Method in brief: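 Cells were plated, rested 5 hr, then treated with compound dilution series for 16 hr at 37 C. After adding substrate reagent and 60 min at room temperature, dead-cell protease fluorescence gave concentration-response curves fitted by the Hill equation.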

[8] = MultiTox-Fluor Cytotoxicity Assay - LYMP1-003 - Dead Cells (AID 961);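 also: cells exposed to compound for 16 h at 37 °C; nearly all actives have a fitted effect of over 70% in size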
Method in brief: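 LYMP1-003 lymphoblastoid, 2500 cells/well, 5 hr settle then 16 hr cpd at 37 C; MultiTox-Fluor reagent 60 min RT; Ex/Em 485/520 dead-cell signal; norm. DMSO = 0%, 15 uM tetraoctylammonium bromide = 100%; Hill AC50.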

[9] = MultiTox-Fluor Cytotoxicity Assay - LYMP1-003 - Live Cells (AID 962);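 also: cells exposed to compound for 16 hours at 37 °C; 0% = DMSO only and full loss = 92 µM tetraoctylammonium bromide; cytotoxic hits lower the live-cell protease signal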
Method in brief: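 Acute cytotoxicity is scored as a drop in live-cell protease activity in human lymphoblastoid LYMP1-003 cells after 16 hr compound exposure at 37 C. AC50 values come from Hill-equation modelling of concentration-response data.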

[10] = Cell Viability - LYMP1-003 - Assay at 40 hr (AID 964); also: % is scaled to controls: 0 for no effect and ±100 for the full control effect; nearly all actives have a fitted effect of over 60% in size
Method in brief: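 Luminescent ATP signal (CellTiter-Glo) served as the viability read-out after 40 hr compound treatment of human lymphoblastoid LYMP1-003 cells at 37 C. Decreases in ATP were fitted with the Hill equation to give AC50.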

[11] = Cell Viability - LYMP2-003 (AID 965);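 also: cells exposed to compounds for 24 h before reading; 0% = DMSO only and full effect = 92 µM tetraoctylammonium bromide; nearly all actives have a fitted effect of over 50% in size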
Method in brief: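 CellTiter-Glo luminescence (cellular ATP) after 24 h compound exposure at 37 C in complete medium; 2500 cells/well, 5 h settling beforehand. Concentration-response fitted to standard Hill equation for AC50. Tetraoctylammonium bromide served as positive control.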

[12] = Cell Viability - LYMP2-004 (AID 966);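 also: plate controls were DMSO only for no effect and tetraoctylammonium bromide control for full effect; nearly all actives have a fitted effect of over 65% in size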
Method in brief: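 qHTS cytotoxicity: human lymphoblastoid line, 24 hr compound treatment, 37 C, complete medium. Viability read as cellular ATP via luciferase luminescence; tetraoctylammonium bromide served as positive control.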

[13] = Cell Viability - LYMP2-009 (AID 968);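 also: 0% = DMSO alone and the full-kill end = tetraoctylammonium bromide at 92 µM; nearly all actives have a fitted effect of over 55% in size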
[14] = Cell Viability - LYMP2-011 (AID 969);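 also: 0% = DMSO only and full inhibition = 92 µM tetraoctylammonium bromide; nearly all actives have a fitted effect of over 60% in size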
Method in brief: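 In this qHTS cytotoxicity format, compounds are tested across concentrations on human lymphoblastoid cells in complete medium for 24 hours at 37 C. Viability is taken as cellular ATP measured by luciferase luminescence.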

[15] = Cell Viability - LYMP2-013 (AID 970);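 also: 0% = DMSO only and full inhibition = tetraoctylammonium bromide control; nearly all actives have a fitted effect of over 55% in size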
Method in brief: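 Cytotoxicity is scored as a concentration-dependent drop in intracellular ATP in human lymphoblastoid cells after 24 hr compound exposure at 37 C. ATP is quantified by luciferase luminescence, and AC50 values come from Hill-equation modeling.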

[16] = Cell Viability - LYMP2-015 (AID 971);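 also: 0% = DMSO only and full effect = 92 µM tetraoctylammonium bromide; nearly all actives have a fitted effect of over 55% in size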
Method in brief: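 Cells are seeded at 2500 per well and incubated 5 hr at 37 C. Compounds are added across a concentration series for 24 hr at 37 C. CellTiter-Glo is added, and luminescence is read after 30 min at room temperature.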

[17] = Cell Viability - LYMP2-017 (AID 972); also: % is scaled to controls: 0 for no effect and ±100 for the full control effect; nearly all actives have a fitted effect of over 55% in size
Method in brief: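 Cytotoxicity is scored as a concentration-dependent drop in cellular ATP in a human lymphoblastoid line after 24 hr treatment at 37 C. Values are AC50s from Hill-equation modelling.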

[18] = Cell Viability - LYMP2-019 (AID 973)
Method in brief: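 Cytotoxicity is scored as a concentration-dependent drop in cellular ATP after cells (2500/well) receive compound for 24 hr at 37 C. Tetraoctylammonium bromide serves as positive control.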

[19] = Cell Viability - LYMP2-021 (AID 974)
Method in brief: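 Loss of cellular ATP, measured with a luciferase-based CellTiter-Glo readout, serves as the toxicity signal in human lymphoblastoid cells treated for 24 hours at 37 C. Potency is reported as AC50 from a standard Hill model.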

[20] = Cell Viability - LYMP2-023 (AID 975)
Method in brief: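 Steps: seed 2500 human lymphoblastoid cells per well, incubate 5 hr at 37 C, add compound for 24 hr at 37 C, add CellTiter-Glo, hold 30 min at room temperature, read luminescence. AC50 derived by Hill modelling.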

[21] = Cell Viability - LYMP2-025 (AID 976);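 also: plate controls were DMSO only for no effect and tetraoctylammonium bromide control for full effect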
Method in brief: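 Acute cytotoxicity is scored as a concentration-dependent fall in intracellular ATP, measured by luciferase luminescence, in human lymphoblastoid LYMP2-025 cells exposed to compound for 24 hours at 37 C. AC50 values come from standard Hill fits.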

[22] = Cell Viability - LYMP2-002 (AID 977);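 also: plate controls were DMSO only for no effect and 92 µM tetraoctylammonium bromide for full effect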
Method in brief: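 In this qHTS viability screen, 2500 human lymphoblastoid cells per well receive compound for 24 hr at 37 C, and luciferase-based ATP luminescence gives the viability signal. Tetraoctylammonium bromide serves as positive control.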

[23] = Cell Viability - LYMP2-006 (AID 978); also: % is scaled to controls: 0 for no effect and ±100 for the full control effect; nearly all actives have a fitted effect of over 60% in size
Method in brief: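 qHTS, 1536-well; 2500 cells/well, 5 hr 37 C; cpd 24 hr 37 C; CellTiter-Glo 30 min RT; luminescence. Tetraoctylammonium bromide pos. ctrl. AC50 via Hill eqn.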

[24] = Cell Viability - LYMP2-007 (AID 979)
Method in brief: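 Cells are seeded at 2500 per well and rested 5 hr. Compounds are then added over a concentration series for 24 hr at 37 C. CellTiter-Glo is added for 30 min at room temperature before luminescence reading.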

COC1=CC(=O)OC(CCc2ccccc2)C1 (centres undefined)
inactive: caspase-3 activation [1] 1.48% | Potency [2] | Potency [3] | Potency [4] | Potency [5] | outcome [6] | Potency [7] | Potency [8] | Potency [9] | Potency [10] | Potency [11] | Potency [12] | Potency [13] | Potency [14] | Potency [15] | Potency [16] | Potency [17] | Potency [18] | Potency [19] | Potency [20] | Potency [21] | Potency [22] | Potency [23] | Potency [24]
